Data taken from PubChem BioAssay (NCATS).
“And” between values parts separate entries of the source, which are not always exact repeats. Equal values may be shown once. The source made the active and inactive calls. The call rests on the fitted dose curve; in most records, active means well fitted activation curve with a large enough effect; inconclusive means small, poorly fitted or top-dose-only effect; inactive means no such curve, though single readings can be large or run the other way.

Target: Cytochrome P450 3A4 (Homo sapiens) (UniProt P08684)
Sequence (P08684 whole entry, looked up): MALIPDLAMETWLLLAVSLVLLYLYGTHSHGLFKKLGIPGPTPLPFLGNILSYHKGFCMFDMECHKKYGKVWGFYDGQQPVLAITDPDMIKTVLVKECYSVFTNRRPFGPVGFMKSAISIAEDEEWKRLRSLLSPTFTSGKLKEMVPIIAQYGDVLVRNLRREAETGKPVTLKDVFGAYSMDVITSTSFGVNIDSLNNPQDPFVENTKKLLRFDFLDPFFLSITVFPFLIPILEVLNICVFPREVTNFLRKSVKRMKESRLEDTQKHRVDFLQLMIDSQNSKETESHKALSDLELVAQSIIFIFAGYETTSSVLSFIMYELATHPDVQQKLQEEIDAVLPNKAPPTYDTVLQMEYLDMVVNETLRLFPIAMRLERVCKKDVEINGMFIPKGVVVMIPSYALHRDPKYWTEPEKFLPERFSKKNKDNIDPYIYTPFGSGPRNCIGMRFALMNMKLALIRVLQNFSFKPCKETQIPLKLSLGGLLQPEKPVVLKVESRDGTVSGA
Assay: qHTS Assay for Activators of Cytochrome P450 3A4 (AID 885); further: nearly all actives have a fitted effect of over 65% in size
Conditions: recombinant CYP3A4, Luciferin-PPXE luminescence, 60 min; series mostly up to 57.1 µM
Method in brief: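 Luminescent readout of luciferin formed from 25 uM Luciferin-PPXE (KM level) by 20 nM CYP3A4 in 200 mM KPO4, with 60 min NADPH-driven reaction at room temperature after 10 min compound exposure. Ketoconazole (57 uM) defined 100% inhibition.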

Activity change, positive = activation, inactive:
O=C1[C@H]2[C@H]3[C@H](O)[C@H](O)C/C(=N/OCc4ccccc4)[C@H]3CC[C@@H]2C(=O)N1Cc1ccc2c(c1)OCO2 -96.1% [at 11.4 µM]
COc1ccc(O[C@H]2C=C[C@@H](c3ccccc3)O[C@H]2CO/N=C(/C)CCC(=O)OC[C@@H]2O[C@H](C#Cc3ccccc3)C=C[C@@H]2Oc2ccc(C)cc2)cc1 -52.7% [at 11.4 µM]
CO[C@@H]1COC(=O)[C@H]2CCCN2C(=O)[C@@H](C)COC(=O)[C@H](COCc2ccccc2)NC(=O)C/C=C\[C@H]1C -38.2% [at 11.4 µM]
CO[C@H]1COC(=O)[C@H]2CCCN2C(=O)C/C=C\[C@@H](C)[C@H](OC)COC(=O)[C@@H](OCc2ccccc2)/C=C\[C@@H]1C -30.9% [at 11.4 µM]
CO[C@H]1COC(=O)C/C=C\[C@@H](C)[C@H](OC)COC(=O)CCC[C@@H]1C -58.3% [at 11.4 µM]
Cc1cc2c(nc1C)CCCN2C[C@H](C)O/N=C1/[C@H]2O[C@@H]2[C@@H](O)[C@H]2[C@H]1CCn1c(=O)n(-c3ccccc3)c(=O)n12 -35.6% [at 11.4 µM]
CO[C@@H]1COC(=O)C/C=C\[C@@H](C)COC(=O)[C@H](COCc2ccccc2)NC(=O)C/C=C\[C@H]1C -56.3% [at 11.4 µM]
CC(C)CO/N=C1/C[C@@H](O)[C@@H](O)[C@@H]2[C@@H]3C(=O)N(Cc4ccccc4)C(=O)[C@H]3CC[C@H]12 -30.2% [at 11.4 µM]
CO[C@H]1COC(=O)CCC[C@@H](C)[C@H](OC)COC(=O)[C@H]2CCCN2C(=O)C/C=C\[C@@H]1C -30.7% [at 11.4 µM]
CCCC[C@@H]1CN2[C@H](c3ccc(Br)cc3)[C@@H](C)CC[C@H]2C(=O)O1 -59.6% [at 11.4 µM]
C#CCCCO/N=C1/C[C@@H](O)[C@@H](O)[C@@H]2[C@@H]3C(=O)N(C[C@@H]4CCCO4)C(=O)[C@H]3CC[C@H]12 -43.2% [at 11.4 µM]
O=C(N/N=C1/C[C@@H](O)[C@@H](O)[C@@H]2[C@H]3C(=O)N(c4ccc(F)cc4F)C(=O)[C@@H]3CC[C@@H]12)OCc1ccccc1 -45.4% [at 11.4 µM]
C#CCCCO/N=C1/C[C@@H](O)[C@@H](O)[C@@H]2[C@@H]3C(=O)N(CCC(=O)OCC)C(=O)[C@H]3CC[C@@H]12 -45.7% [at 11.4 µM]
CC(C)[C@@H](OCc1ccccc1)[C@H](C)/C=N\O[C@@H](C)c1cn([C@H](CO)Cc2ccccc2)nn1 -36% [at 11.4 µM] and -44.1% [at 11.4 µM]
C/C(CCN1CCCc2nc(C)c(C)cc21)=N\O[C@@H](C)c1cc(-c2c(C)cc(C)cc2C)no1 -56.9% [at 11.4 µM]
C#CCCCO/N=C1/C[C@@H](O)[C@@H](O)[C@@H]2[C@@H]3C(=O)N(CCC(=O)OCC)C(=O)[C@H]3CC[C@H]12 -51% [at 11.4 µM]

Potency, inactive:
CN1C[C@@H]2C(c3ccccc3)C3(c4ccc(C#N)cc4)CC2(C3)[C@H]1c1ccccc1 (stereo partly specified)
COC(=O)c1cccc(C23CC4(C2)[C@H](CN(C)[C@@H]4c2ccccc2)C3c2ccc(Cl)nc2)c1 (stereo partly specified)
COC(=O)[C@@H]1C[C@@H]2CC[C@@H](O)C[C@@H]2N1Cc1ccc(C)s1
Cn1c(N)c(C(=O)COC(=O)c2cc(-c3ccccc3)nc3ccccc23)c(=O)n(Cc2ccccc2)c1=O
Cc1ccc2oc(=O)c3c4cc(O)c(O)c(C)c4oc3c2c1
Cn1c(N)c(C(=O)COC(=O)c2ccnc3ccccc23)c(=O)n(C)c1=O
CCC1=C(OC(=O)N(CC)CC)N2C(=O)OC(=NCCOC)[C@]2(C)[C@H]2C1=CC[C@H]1C(=O)NC(=O)[C@H]12
COC(=O)[C@@H]1C[C@@]2(O)[C@H](O)[C@H](O)[C@H](O)C[C@H]2N1Cc1c(F)cccc1Cl
N#Cc1ccc(C23CC4(C2)[C@H](CN(Cc2ccc(-c5ccccc5)cc2)[C@@H]4c2ccccc2)C3c2ccccc2)cc1 (stereo partly specified)
CCC1=C2CC[C@H]3C(=O)N(CC(=O)OC)C(=O)[C@H]3[C@H]2[C@@]2(C)C(=O)N(CC3CC3)C(=O)N2C1=O
